Reference: the supplement of paper PMC12350171
Counter-ions that a name gives are not always drawn. Unmarked numbers belong to inactive results.

Key:
Details in all cases: 20 µM
[1] = test system: Salmonella enterica typhimurium; experiment: growth AUC normalised to DMSO control (fraction of control); higher = less growth inhibition, active = hit call of the paper
Outline: (§1)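 After two anaerobic passages, pathogens were added at a starting OD578 of 0.01 to pre-reduced mGAM plates holding compound at 20 μM with 1% DMSO; hemin and NAD were supplemented for Haemophilus parainfluenzae. Sealed with breathable membranes, plates were read at OD578 hourly for 24 h, in three biological replicates. The trapezoidal rule, applied up to the exponential-to-stationary transition, gave the growth-curve AUC, which was normalised to DMSO controls on the same plate.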

Shigella flexneri = experiment: as above
Outline: as §1

Vibrio cholerae = experiment: as above
Outline: as §1

[2] = test system: Yersinia pseudotuberculosis; experiment: as above
Outline: as §1

P. vulgatus RND KO = experiment: growth AUC normalised to DMSO control (median) (fraction of control); higher = less growth inhibition, active = hit call of the paper
Outline: (§2)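 Anaerobic growth was tracked hourly at OD578 for 24 h in 96-well plates of mGAM seeded at OD578 0.01 with each approved-drug library compound at 20 μM and 1% DMSO. Strains had first been passaged twice overnight without oxygen. Three biological replicates were run. The reported median is the area under the curve, calculated by the trapezoidal rule on curves truncated at entry into stationary phase and normalised to vehicle wells on the same plate.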

P. vulgatus WT = experiment: as above
Outline: as §2

[3] = test system: S. enterica typhimurium WT; experiment: as above
Outline: as §2

[4] = test system: S. enterica typhimurium tolC KO; experiment: as above
Outline: as §2
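Wherever growth AUC normalised to DMSO control (median) is given: active when median AUC fell below 0.1.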

| Compound | growth AUC normalised to DMSO control [1] | growth AUC normalised to DMSO control (Shigella flexneri) | growth AUC normalised to DMSO control (Vibrio cholerae) | growth AUC normalised to DMSO control [2] | growth AUC normalised to DMSO control (P. vulgatus RND KO) | growth AUC normalised to DMSO control (P. vulgatus WT) | growth AUC normalised to DMSO control [3] | growth AUC normalised to DMSO control [4] |
| --- | --- | --- | --- | --- | --- | --- | --- | --- |
| COc1cnc(NS(=O)(=O)c2ccc(N)cc2)nc1 [Sulfameter] | 1 | 0.986 | 1.01 | 1 | 0.992 | 1 | 0.993 | 0.993 |
| COc1ccccc1N1CCN(CCCNc2cc(=O)n(C)c(=O)n2C)CC1 [Urapidil hydrochloride] | 1.01 | 0.992 | 0.984 | 1 | 0.976 | 0.976 | 1 | 0.992 |
| NC1CCN(c2nc3c(cc2F)c(=O)c(C(=O)O)cn3-c2ccc(F)cc2F)C1 (stereo not given) [Tosufloxacin hydrochloride] | 0.00626 (active) | 0.0173 (active) | 0.0443 (active) | 0.0355 (active) | 0.0157 (active) | 0.012 (active) | 0.00524 (active) | 0.00501 (active) |
| C#C[C@]1(O)CC[C@H]2[C@@H]3CCC4=Cc5oncc5C[C@]4(C)[C@H]3CC[C@@]21C [Danazol] | 0.994 | 0.971 | 0.991 | 0.954 | 0.982 | 0.992 | 1 | 0.983 |
| O=C1CCc2ccc(OCCCCN3CCN(c4cccc(Cl)c4Cl)CC3)cc2N1 [Aripiprazole] | 1.02 | 1.03 | 1.02 | 1.01 | 0.889 | 0.891 | 1.01 | 0.92 |
| O=C1C(CC[S+]([O-])c2ccccc2)C(=O)N(c2ccccc2)N1c1ccccc1 (stereo not given) [Sulfinpyrazone] | 0.996 | 1 | 1 | 0.971 | 1 | 1.01 | 0.998 | 0.985 |
| CC#C[C@]1(O)CC[C@H]2[C@@H]3CCC4=CC(=O)CCC4=C3[C@@H](c3ccc(N(C)C)cc3)C[C@@]21C [Mifepristone] | 1.01 | 0.988 | 0.994 | 1.01 | 0.93 | 0.954 | 0.999 | 0.92 |
| CC1CC(OC(=O)c2ccccc2O)CC(C)(C)C1 (stereo not given) [Homosalate] | 1 | 0.996 | 1.02 | 1.01 | 0.995 | 1.03 | 1.01 | 0.998 |
| Nc1ccc(S(=O)(=O)c2ccc(N)cc2)cc1 [Dapsone] | 0.982 | 0.994 | 0.988 | 1 | 1.01 | 1 | 1 | 0.994 |
| CCC(C)n1ncn(-c2ccc(N3CCN(c4ccc(OCC5COC(Cn6cncn6)(c6ccc(Cl)cc6Cl)O5)cc4)CC3)cc2)c1=O (stereo not given) [Itraconazole] | 1.01 | 1.03 | 1.04 | 0.998 | 1.1 | 1.1 | 1.02 | 1 |
| O=C1NCN(c2ccccc2)C12CCN(CCCC(c1ccc(F)cc1)c1ccc(F)cc1)CC2 [Fluspirilene] | 1.04 | 1.01 | 1.04 | 1.01 | 1 | 1.01 | 1.02 | 0.988 |
| Fc1ccc([C@@H]2CCNC[C@H]2COc2ccc3c(c2)OCO3)cc1 [Paroxetine hydrochloride] | 0.995 | 1 | 0.94 | 0.991 | 0.997 | 1.02 | 0.998 | 0.982 |
| CC(=O)OCC(CCn1cnc2cnc(N)nc21)COC(C)=O [Famciclovir] | 1.02 | 1.01 | 1.04 | 1.01 | 1.03 | 1.03 | 1 | 0.976 |
| CN1CCN2c3ccccc3Cc3ccccc3C2C1 (stereo not given) [Mianserine hydrochloride] | 0.986 | 0.986 | 0.868 (active) | 0.956 | 1.03 | 1.03 | 0.994 | 1 |
| CC1Cc2ccccc2N1NC(=O)c1ccc(Cl)c(S(N)(=O)=O)c1 (stereo not given) [Indapamide] | 1 | 0.985 | 1.01 | 0.992 | 0.999 | 1.02 | 1 | 0.988 |
| CN1Cc2c(N)cccc2C(c2ccccc2)C1 (stereo not given) [Nomifensine maleate] | 0.977 | 1.01 | 0.961 | 0.94 | 1 | 0.987 | 0.997 | 1 |
| CO[C@H]1/C=C/O[C@@]2(C)Oc3c(C)c(O)c4c(O)c(c(/C=N/N5CCN(C6CCCC6)CC5)c(O)c4c3C2=O)NC(=O)/C(C)=C\C=C\[C@H](C)[C@H](O)[C@@H](C)[C@@H](O)[C@@H](C)[C@H](OC(C)=O)[C@@H]1C [Rifapentine] | 0.258 (active) | 0.588 (active) | 1.03 | 0.0449 (active) | 0.0203 (active) | 0.0164 (active) | 0.78 | 0.716 |
| Cc1c(C)c2c(c(C)c1O)CCC(C)(C(=O)O)O2 (stereo not given) [Trolox] | 1 | 1.02 | 0.995 | 1.01 | 0.996 | 1.02 | 1 | 1 |
| CN(C)[C@@H]1C(=O)C(C(N)=O)=C(O)[C@@]2(O)C(=O)C3=C(O)c4c(O)ccc(Cl)c4[C@@H](O)[C@H]3C[C@@H]12 [Demeclocycline hydrochloride] | 0.00255 (active) | 0.0177 (active) | 0.056 (active) | 0.0357 (active) | 0.015 (active) | 0.0137 (active) | 0.00782 (active) | 0.00561 (active) |
| Fc1ccc(C(c2ccc(F)cc2)N2CCN(C/C=C/c3ccccc3)CC2)cc1 [Flunarizine dihydrochloride] | 1.04 | 1.04 | 1.01 | 1.02 | 1.01 | 1.03 | 1.02 | 0.987 |
| COc1cccc2c1C(=O)c1c(O)c3c(c(O)c1C2=O)C[C@@](O)(C(C)=O)C[C@@H]3O[C@H]1C[C@H](N)[C@H](O)[C@H](C)O1 [Daunorubicin hydrochloride] | 0.998 | 0.959 | 1.04 | 0.978 | 0.865 | 0.95 | 0.999 | 0.00353 (active) |
| OCCN1CCN(CCCN2c3ccccc3Sc3ccc(C(F)(F)F)cc32)CC1 [Fluphenazine dihydrochloride] | 1.01 | 0.97 | 1.01 | 1.01 | 1 | 1 | 0.993 | 0.918 |
| C[C@@](Cc1ccc(O)c(O)c1)(NN)C(=O)O [Carbidopa] | 0.994 | 0.948 | 0.996 | 0.972 | 0.99 | 0.993 | 1 | 1.01 |
| CC(=O)NCCCS(=O)(=O)O [Acamprosate calcium] | 1 | 1.02 | 1 | 0.99 | 1.02 | 1.03 | 1 | 0.996 |
| Nc1nnc(-c2cccc(Cl)c2Cl)c(N)n1 [Lamotrigine] | 0.963 | 0.933 | 1.03 | 1.01 | 0.95 | 0.986 | 0.957 | 0.962 |
| CN1CCN(C2=Nc3cc(Cl)ccc3Nc3ccccc32)CC1 [Clozapine] | 1.02 | 1.05 | 0.969 | 1 | 1.01 | 1.02 | 1 | 0.977 |
| CN(C)CCC=C1c2ccccc2COc2ccccc21 [Doxepin hydrochloride] | 1 | 0.977 | 0.899 | 0.994 | 0.976 | 0.962 | 0.997 | 0.977 |
| CO[C@@]1(NC(=O)CSCC#N)C(=O)N2C(C(=O)O)=C(CSc3nnnn3C)CS[C@@H]21 [Cefmetazole sodium salt] | 0.00445 (active) | 0.0256 (active) | 0.337 (active) | 0.139 (active) | 0.0391 (active) | 0.03 (active) | 0.00692 (active) | 0.00805 (active) |
| COc1cc(NS(=O)(=O)c2ccc(N)cc2)nc(OC)n1 [Sulfadimethoxine] | 1.02 | 1.01 | 1.02 | 0.987 | 0.994 | 1.04 | 1 | 0.99 |
| CCN(CC)CCNC(C(=O)OCCC(C)C)c1ccccc1 (stereo not given) [Camylofine chlorhydrate] | 0.992 | 0.991 | 0.953 | 0.997 | 1.01 | 1.02 | 1 | 0.973 |
